A selection: hits, their analogues and other compounds. The true share with any hit is near 2.4%.
CHT inh – human CHT choline transport inhibition; Q9GZV3; CHT-expressing cells, membrane potential dye, choline response; stronger effect = lower value; B-score at 10 µM; 0.86% of 310,000 active; AID 488975;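 active = B-score over 3 SD under the library average, and starting fluorescence ratio not unusually high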;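 note: choline stimulus applied at its EC90 after an EC20 pre-addition; B-score computed on integrated fluorescence ratio after choline addition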
Target sequence (Q9GZV3 whole entry, looked up): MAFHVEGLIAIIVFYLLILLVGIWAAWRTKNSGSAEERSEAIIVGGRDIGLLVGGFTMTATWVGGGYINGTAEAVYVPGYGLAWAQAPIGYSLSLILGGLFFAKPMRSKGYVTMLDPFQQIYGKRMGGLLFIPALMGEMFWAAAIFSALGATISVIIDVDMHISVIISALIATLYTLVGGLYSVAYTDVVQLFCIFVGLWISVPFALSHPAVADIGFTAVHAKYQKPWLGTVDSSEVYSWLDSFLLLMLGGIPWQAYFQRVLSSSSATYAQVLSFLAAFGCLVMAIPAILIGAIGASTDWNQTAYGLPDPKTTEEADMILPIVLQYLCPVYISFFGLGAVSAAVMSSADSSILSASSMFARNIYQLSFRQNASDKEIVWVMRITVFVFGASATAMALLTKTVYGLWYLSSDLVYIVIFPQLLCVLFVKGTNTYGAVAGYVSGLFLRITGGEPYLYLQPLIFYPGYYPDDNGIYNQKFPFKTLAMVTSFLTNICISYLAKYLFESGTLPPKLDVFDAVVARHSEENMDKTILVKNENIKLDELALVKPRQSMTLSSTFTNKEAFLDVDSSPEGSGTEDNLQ
CHT PAM – allosterically activates the human high affinity choline transporter; Q9GZV3; CHT-expressing cells, membrane potential dye, choline EC20; stronger effect = higher value; LV-AA mutant CHT in HEK293 cells; B-score at 10 µM; 0.49% of 310,000 active; AID 488977;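 active = initial fluorescence not abnormally high and integrated response B-score, plate-corrected, over 3 SD above library mean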
TMEM16A inh – mouse TMEM16A channel inhibition, primary screen. Q8BHY3. HEK293 TMEM16A/YFP iodide influx fluorescence, ionomycin. normalized B-score (activity score, 25-100; higher = stronger inhibition) at 10 µM. 1.2% of 310,000 active;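 active = ratio plate-corrected score three or more library SD toward inhibition, starting fluorescence score within five deviations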;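 note: score derived from kinetic fluorescence span divided by baseline fluorescence per well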
TMEM16A act – activators or potentiators of mouse TMEM16A chloride channel | Q8BHY3 | AID 623877 | B-score at 10 µM | HEK293 TMEM16A/YFP-H148Q/I152L, iodide quench fluorescence; stronger effect = lower value | 0.3% of 340,000 active;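 active = fluorescence-ratio B-score plate-corrected deviation score at least 3 library SD below zero, with starting fluorescence score within 5 deviations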;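 note: channel opened by trigger with iodide after compound preincubation; score built on the fluorescence ratio of max minus min over baseline; more negative score means more quench and so TMEM16A activation or potentiation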
CHT inh conf – confirmation of human choline transporter CHT inhibitors; shares compounds with CHT inh; CHT-expressing cells, choline membrane potential dye; LV-to-AA substituted CHT, HEK293 cells; CHT activity remaining % of control (stronger effect = lower value), % at 10 µM; 70% of 2,400 active; AID 493221;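 active = choline transporter activity left, mean of duplicates at 10 µM, below buffer-only control mean minus 3 SD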;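 note: depolarization triggered by choline at its EC90 following an EC20 pre-addition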
HEK293 CHT ctr – counter-screen for CHT inhibitors: effect in parental HEK293 cells; membrane potential ratio readout (active if shifted either direction beyond buffer ±3SD; no single direction) at 10 µM; membrane potential dye, choline response; active = decrease or increase beyond buffer ±3SD; 4% of 2,400 active; shares compounds with CHT inh; AID 493222;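 note: parental cells lack the transporter so any hit is non-specific; ratio is peak minus trough fluorescence over baseline after EC90 choline challenge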
A number is an active result; i = inactive; nt = no result given.

SMILES	CHT inh	CHT PAM	TMEM16A inh	TMEM16A act	CHT inh conf	HEK293 CHT ctr
O=C(COc1cccc2cccnc12)NCc1cccs1	i	i	i	i	nt	nt
O=C(CSc1nc(-c2ccccc2)cc(C(F)(F)F)n1)N1CCOCC1	-5.79	i	i	i	i	i
Cc1cc(C)c(NC(=O)CCCCCNC2CCCCC2)c(C)c1	-5.23	i	i	i	7.1%	i
O=C(Cc1ccccc1F)c1ccc(O)cc1O	-6.19	i	i	i	45.1%	i
CCOc1cc(/C=C2/C(=O)ON=C2C)ccc1O	i	i	i	i	nt	nt
CC(c1ccccn1)N(CCN(C)C)C(=S)Nc1cccc(F)c1 (stereo not given)	i	i	i	i	nt	nt
NC(=O)CCCn1c(C(=O)c2cc(Cl)c(N)c(Cl)c2)c2ccc(C(F)(F)F)cc2[n+]1[O-]	-10	i	i	i	-1.6%	i
O=C(O)CCn1[nH]c(=O)ccc1=O	i	i	i	i	nt	nt
CCCn1cc(C(=O)OCC)c(=O)c2cc(F)c(F)cc21	i	i	i	i	nt	nt
Cc1occc1C(=O)N/N=C/c1sc(N2CCOCC2)nc1-c1ccccc1	-9.14	i	i	i	i	i
COC(=O)c1c(NC(=O)c2ccccc2C(=O)O)sc2c1CCC2	i	i	i	i	nt	nt
Cc1noc(/C=C/c2cccs2)c1S(=O)(=O)N1CCC(C(=O)NCCCN2CCCC(C)C2)CC1 (stereo not given)	i	i	i	i	i	i
CCN(CC(=O)NCc1cccs1)C(=O)c1ccc(S(=O)(=O)Nc2cccc(C)c2C)cc1	i	i	i	i	nt	nt
O=C(NN1C(=O)NC2(CCCCC2)C1=O)c1cc(F)cc(F)c1	nt	nt	nt	i	nt	nt
CCCn1c(NC(=O)CCS(=O)(=O)c2ccc(C)cc2)nc2ccccc21	i	i	i	i	nt	nt
CCCCCCn1c(=O)c(F)cn(Cc2ccc(OC)c([N+](=O)[O-])c2)c1=O	-6.7	i	i	i	i	i
Cc1ccc(OCCSCc2nc3ccccc3[nH]2)cc1	-5.5	i	i	i	i	i
CC1=CCC(C(=O)O)C(C(=O)Nc2ccc(-c3nc4ccc(C)cc4s3)cc2)C1 (stereo not given)	i	i	i	i	nt	nt
Cc1c(C#N)c(NC(=O)CCl)n(Cc2ccccc2)c1C	i	i	i	i	nt	nt
COc1ccc(N2C(=O)CC(N(Cc3ccco3)C(=O)CCC(=O)O)C2=O)cc1 (stereo not given)	-6.36	i	i	i	i	i
CC1=[N+]([O-])C(C)(C)CC(C)(C)c2ccccc21	i	i	i	i	nt	nt
COc1ccc(C(CCN2CCCC(C)C2)c2c(OC)cc(OC)c3c(-c4ccccc4)cc(=O)oc23)cc1 (stereo not given)	-5.7	i	i	i	50%	i
NCCCCCc1nnc(SCc2ccc(Cl)c(Cl)c2)o1	-5.4	i	i	i	30%	i
N#C/C(=N\Nc1ccc([N+](=O)[O-])cc1)C(N)=S	-9.42	i	100	i	-9.8%	i
CN1C=CC=C/C1=C1/SC(=S)N(Cc2ccccc2)C1=O	i	i	i	i	nt	nt
SMILES	CHT inh	CHT PAM	TMEM16A inh	TMEM16A act	CHT inh conf	HEK293 CHT ctr
CC(=O)N1CCc2cc(S(=O)(=O)CCC(=O)O)ccc21	i	i	i	i	nt	nt
C(=N\n1c2ccccc2c2ccccc21)/c1ccccc1	i	i	i	i	nt	nt
O=C(Nc1ccccc1C(F)(F)F)C1CCN(C(=O)c2cccs2)CC1	i	i	i	i	nt	nt
CC(Sc1ccc(Cl)cc1)C(=O)Nc1ccc2c(c1)OCO2 (stereo not given)	i	i	i	i	nt	nt
CCn1cc(C(=O)NCCCN2CCN(C)CC2)c(=O)c2cc(S(=O)(=O)N3CCc4ccccc4C3)ccc21	-9.1	i	i	i	i	i
NCCCn1c(C(=O)c2cc(Cl)c(N)c(Cl)c2)c2ccc(C(F)(F)F)cc2[n+]1[O-]	-8.2	i	i	i	14%	i
Cc1ccnc(SCc2cc(=O)c(OC(=O)c3ccc(S(=O)(=O)N(C)C)cc3)co2)n1	-6.5	i	i	i	58%	i
CCn1nc(NC(=O)CC(C)C)c2cc3cccc(C)c3nc21	i	i	i	i	nt	nt
O=C(CCCSc1nc2ccccc2[nH]1)N1CCN(c2ccccc2)CC1	-5	i	i	i	58%	i
O=C(OCn1ncc(Br)c(Br)c1=O)c1ccccc1Cl	i	i	i	i	nt	nt
O=C(c1ccco1)N1CCN(C(=O)c2cc3sccc3n2Cc2ccccc2)CC1	-5.88	i	i	i	i	i
CN(C)CCN(Cc1ccccc1)c1ccnc(N(C)C)c1C#N	i	i	i	i	nt	nt
CN1C(=O)C(C)(C)c2cc(S(=O)(=O)NCc3ccc(C(=O)NCc4ccco4)cc3)ccc21	i	i	i	i	nt	nt
COc1ccc(N(C)S(=O)(=O)c2cccc(C(=O)NC3CCCCC3C)c2)cc1 (stereo not given)	-5.51	i	i	i	59.0%	i
Cc1ccc(C(=O)N2CCc3cc4c(cc3C2C)OCCCO4)cc1 (stereo not given)	i	i	i	i	nt	nt
Cc1oc(C(=O)O)cc1COc1ccc2c3c(c(=O)oc2c1C)CCC3	-6.6	i	i	i	43%	i
Cc1nn(CC2CC2)c(=O)n1-c1cccc(Cl)c1	-5.8	i	i	i	i	i
Cc1ccc2c(O)c(C)c(=O)[nH]c2n1	i	i	i	i	nt	nt
CCOC(=O)c1sc(NC(=O)CCN2CCN(C)CC2)c(C(=O)OCC)c1C	-5.27	i	i	i	46.9%	i
O=C1NC(=O)C(=O)N1	i	i	i	i	nt	nt
Cc1cc(C)n2nc(CNS(=O)(=O)c3ccc(C)c(C)c3)nc2n1	-6.93	i	i	i	i	i
CCCCn1nc2cc(C(=O)NCCc3cccs3)ccc2c1OCC	-9.2	i	i	i	24%	i
C=CCn1c(SCC(=O)NC(=O)Cc2ccccc2)nnc1-c1ccccc1F	nt	nt	nt	i	nt	nt
CC(=O)N/N=C/c1c(C)[nH]n(-c2ccccc2)c1=O	-5.8	i	i	i	i	i
CC1Cc2ccccc2N1C(=O)COC(=O)c1ccc(O)cc1 (stereo not given)	-5.49	i	i	i	52.4%	i
CCCc1cc(=O)oc2c3c(cc(OCC(=O)NCCCn4ccnc4)c12)OC(C)(C)CC3	i	i	i	i	nt	nt
CCOC(=O)C1=C(COC(=O)c2ccc(OC(C)C)cc2)NC(=O)NC1C (stereo not given)	-9.69	i	i	i	2.8%	i
CCCc1cc(Nc2c(C)n(C)n(-c3ccccc3)c2=O)n2c(nc3ccccc32)c1C#N	-8.01	i	i	i	38.1%	i
CN(C)CC(=O)Nc1ccc(S(N)(=O)=O)cc1	i	i	i	i	nt	nt
Cc1ccc(C(=O)c2c3ccc([N+](=O)[O-])cc3[n+]([O-])n2CCC(N)=O)cc1	i	i	i	i	nt	nt
